Among all 300,000 compounds or so, about 37,000 (12%) were called active. The sample holds actives, similar compounds and a random draw of the others, so the mix is not that of the screen. A number with no mark means an inactive call. Rule as the data show it: active = max response mostly above about 13% (no sharp cut-off); inactive = mostly below about 14%.
Experiment: Cycloheximide Counterscreen for Small Molecule Inhibitors of Shiga Toxin; also: read at 38.3 µM for the half of the compounds with a filed dose; 0% is about no effect
Conditions: cell reporter, cycloheximide protein synthesis inhibition counterscreen; stronger effect = higher value

Which max response does the source give for CN1CCN(c2ccc(S(=O)(=O)N3CCCCC3)cc2NC(=O)Cc2ccccc2F)CC1 here?
Its max response is 0.822%.

Which max response does the source give for Cc1ccc(SCCSc2ncccn2)cc1 here?
Its max response is 44.5% (active).

With CCCN1C2CCCC1CC(NC(=O)NC13CC4CC(CC(C4)C1)C3)C2 (stereo not drawn) as the compound, how does the max response read?
Its max response is 0.762%.

For O=C(NCc1ccco1)/C(=C\c1cccc([N+](=O)[O-])c1)NC(=O)c1ccco1, which max response is on record?
The max response was -3.43%.

Which max response does the source give for COc1cc(N=Cc2c(O)c3ccccc3oc2=O)c(OC)cc1Cl here?
The max response was 0.554%.

For Fc1ccc(Cn2nnnc2C(c2cccs2)N2CCCCCC2)cc1 (stereo not drawn), which max response is on record?
Its max response is 0.541%.

Which max response does the source give for Cc1c(CCC(=O)N[C@@H](CC(C)C)C(=O)O)c(=O)oc2c(C)c3oc4c(c3cc12)CCCC4 here?
Its max response is -2.26%.

With O=C(Nc1cccc(Cl)c1N1CCOCC1)c1ccc2c(c1)OCCO2 as the compound, how does the max response read?
Its max response is 19.9%.

With CC(=O)O[C@H]1c2ccccc2-c2ccccc2[C@@H]1OC(C)=O as the compound, how does the max response read?
Its max response is 0.95%.

For Cc1ccc(CNC(=O)c2ccc(CS(=O)Cc3cccc(Cl)c3)o2)cc1 (stereo not drawn), which max response is on record?
The max response was 5.04%.

Which max response does the source give for CCN(CC)S(=O)(=O)c1ccc(NC(=O)c2cnc(C)cn2)cc1 here?
Its max response is 0.654%.

For Cc1ccc2nc3c(cc(C(=O)NCCc4ccccc4)c(=N)n3CC3CCCO3)c(=O)n2c1 (stereo not drawn), which max response is on record?
The max response was -3.51%.

For CCCC(C)C(=O)NCc1ccncc1 (stereo not drawn), which max response is on record?
Its max response is -3.47%.

For CCNc1nc(-c2cc3ccccc3o2)cs1, which max response is on record?
The max response was 58% (active).

For O=C(O)c1ccccc1-c1ccccc1C(=O)Nc1nccs1, which max response is on record?
Its max response is -6.56%.

With Cn1c(SCC(=O)NC2CCCCC2)nnc1-c1cc2ccccc2o1 as the compound, how does the max response read?
Its max response is 10.2%.

With NC(=O)c1ccsc1NC(=O)c1ccco1 as the compound, how does the max response read?
Its max response is 12.2%.

Which max response does the source give for COc1ccc(-c2nn(-c3ccccc3)cc2C(=O)Nc2nccs2)cc1OC here?
The max response was -1.49%.

For Cc1cc(C)n(-c2nnc(N3CCN(c4ccccc4)CC3)nn2)n1, which max response is on record?
Its max response is 22.1% (active).

Which max response does the source give for COC(=O)c1ccc(C(NC(=O)OCc2ccccc2)/C(F)=C/[C@@H](C)C(=O)O)cc1 (stereo partly drawn) here?
Its max response is 6.37%.

For CCN(CC)S(=O)(=O)c1ccc(Cl)c(C(=O)NCCN2CCOCC2)c1, which max response is on record?
The max response was -7.58%.

For O=C1CSC(=S)N1c1ccc(O)cc1, which max response is on record?
The max response was 0.99%.

Which max response does the source give for COc1ccccc1-c1nnc(NC(=O)c2cccc(N3C(=O)CCC3=O)c2)o1 here?
Its max response is -0.976%.

Which max response does the source give for CN1CCN(C(=O)C(=O)c2cn(CC(=O)N3CCCC3)c3ccccc23)CC1 here?
The max response was -2.55%.

Which max response does the source give for COc1cccc(NC(=S)N(Cc2ccc(C)cc2)Cc2ccccn2)c1 here?
Its max response is 0.648%.

Which max response does the source give for Cc1nnc(SCC(=O)N2CCc3ccccc32)n1-c1ccccc1 here?
Its max response is -1.58%.

With O=C1C2CCCN2C(=O)N1CCCCN1CCN(c2cccc(C(F)(F)F)c2)CC1 (stereo not drawn) as the compound, how does the max response read?
Its max response is -0.302%.

Which max response does the source give for CCc1ccc(NC(=O)N[C@H](C(=O)O)C(C)CC)cc1 (stereo partly drawn) here?
Its max response is 9.38%.

For COc1ccc(OCC(=O)NCCS(=O)(=O)N2CCN(c3ccc(F)cc3)CC2)cc1, which max response is on record?
The max response was 13.1%.

For O=C(Nc1nonc1-c1ccc(Cl)cc1)c1ccco1, which max response is on record?
The max response was 7.55%.

With S=c1[nH]nc(-c2cccs2)n1/N=C/c1cccs1 as the compound, how does the max response read?
Its max response is 8.89%.

Which max response does the source give for O=C(CSc1nc2ccccc2o1)N1c2ccccc2Sc2ccc(Cl)cc21 here?
Its max response is -1.63%.

With O=C(NNS(=O)(=O)c1ccc([N+](=O)[O-])cc1)C1CCCCC1 as the compound, how does the max response read?
Its max response is 10.1%.

For CCc1c(O)nc(SCC(=O)N2CCCCC2)n(-c2ccccc2C)c1=O, which max response is on record?
The max response was -1.43%.

Which max response does the source give for Cc1ccc(Cl)c(OCC(=O)N2CCc3ccccc3C2)c1 here?
The max response was 30% (active).

With COc1ccc(-c2nn(CCC#N)cc2C(=O)O)cc1 as the compound, how does the max response read?
The max response was 0.75%.

Which max response does the source give for O=C(O)c1ccc(S(=O)(=O)N2CCOCC2)o1 here?
Its max response is -6.82%.

Which max response does the source give for Cc1ccc(C)c(S(=O)(=O)Nc2cc(C)on2)c1 here?
The max response was -1.71%.

Which max response does the source give for O=C(NC1CC1)c1ccc2c(c1)NC(=O)c1ccccc1S2 here?
Its max response is 0.906%.

Which max response does the source give for C=CCn1cc(Cl)cc(C(=O)Nc2ccccc2)c1=O here?
Its max response is 14.1% (active).

With Cc1cc(N)n2nc(-c3ccc(C(C)(C)C)cc3)cc2n1 as the compound, how does the max response read?
Its max response is 46.8% (active).

With Cc1cc(NC(=O)c2ccccc2C)no1 as the compound, how does the max response read?
Its max response is 32.6% (active).

Which max response does the source give for CCOC(=O)C1CCCN(Cc2nc(N)nc(Nc3ccc(C)cc3)n2)C1 (stereo not drawn) here?
Its max response is 0.836%.

For CC(C)C(C(=O)NCc1ccco1)N(CC1CCCO1)C(=O)CNS(=O)(=O)c1ccc(F)cc1 (stereo not drawn), which max response is on record?
The max response was -6.69%.

Which max response does the source give for COc1cccc(CNC(=O)c2n[nH]c3ccccc23)c1 here?
Its max response is 27.4%.

Which max response does the source give for CSc1cccc(NC(=O)CSc2ccccc2)c1 here?
Its max response is 39.6% (active).

Which max response does the source give for O=C(NC(=S)N1CCN(Cc2ccccc2)CC1)c1ccccc1 here?
The max response was 10.6%.

For O=C(Nc1cccc(Cl)c1)Nc1nnc(-c2ccccc2)o1, which max response is on record?
Its max response is -4.47%.

With COc1cc(NC(=O)c2cccs2)ccc1NC(=O)c1ccccc1Cl as the compound, how does the max response read?
Its max response is 28.9% (active).

Which max response does the source give for O=C(Nc1cccc([N+](=O)[O-])c1)Nn1cnnc1 here?
The max response was 3.77%.

With CC1CN(C(=S)Nc2ccccc2F)CC(C)O1 (stereo not drawn) as the compound, how does the max response read?
The max response was 1.94%.

For CC(=O)Nc1cccc(Nc2nc(-c3cccs3)nc3ccccc23)c1, which max response is on record?
The max response was 13.3%.

Which max response does the source give for Cc1ccc(C(=O)NCCN2CCOCC2)cc1C here?
The max response was 0.531%.

With Cc1ccsc1-c1cc(C(=O)O)c2c(ccc3ccccc32)n1 as the compound, how does the max response read?
The max response was 16.2%.

For Cc1ccc(C)c(-n2nnnc2SCC(=O)c2c(N)n(C)c(=O)n(C)c2=O)c1, which max response is on record?
Its max response is -2.92%.

For Cc1nc2cc(NCc3cccs3)ccc2n1C, which max response is on record?
Its max response is 51.1% (active).

With Cc1cc(N(C)C)nc(Cl)n1 as the compound, how does the max response read?
The max response was -9.03%.

For N#Cc1ccccc1NC(=O)c1cccc(COc2ccc(Cl)cc2Cl)c1, which max response is on record?
The max response was 116% (active).
